From PubChem BioAssay (NCI)
The panel holds about 79,000 compounds, 15% with a hit somewhere; the sample as a whole holds those more often. Calls of active or inactive are those of the source. No stated cut-off is given here; in the data, active means growth inhibition above about 70%; inactive means the rest.

Legend:
[1] = NCI Yeast Anticancer Drug Screen. Data for the rad52 strain (AID 147);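 further: 0% = growth of vehicle-treated control cultures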; conditions: S. cerevisiae rad52 mutant growth inhibition, hits give high values
Summary of the method: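 Vehicle-treated cultures served as the reference for growth inhibition of compound-exposed yeast bearing a DNA repair mutation.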

[2] = NCI Yeast Anticancer Drug Screen. Data for the rad50EPP+ strain (AID 151);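 further: 0% = growth of vehicle-treated control cultures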; conditions: S. cerevisiae rad50 mutant strain, hits give high values
Summary of the method: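 In this screen, rad50EPP+ yeast were exposed to compounds. Growth inhibition was scored against vehicle-treated controls.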

[3] = NCI Yeast Anticancer Drug Screen. Data for the mgt1 strain (AID 153); conditions: S. cerevisiae mgt1 mutant growth inhibition, hits give high values
Summary of the method: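 mgt1 strain exposed; growth vs vehicle control recorded as inhibition.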

[4] = NCI Yeast Anticancer Drug Screen. Data for the rad50 strain (AID 155);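 further: 0% = growth of vehicle-only cultures of the same strain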; conditions: S. cerevisiae rad50 strain growth inhibition, hits give high values
Summary of the method: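 Genetically altered yeast (DNA repair pathway); compound treatment; growth inhibition vs vehicle ctrl.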

[5] = NCI Yeast Anticancer Drug Screen. Data for the mec2-1 strain (AID 157); conditions: S. cerevisiae mec2-1 strain, hits give high values
Summary of the method: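 Vehicle-treated cultures served as reference for growth inhibition of compound-exposed mec2-1 yeast.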

[6] = NCI Yeast Anticancer Drug Screen. Data for the rad14 strain (AID 159);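 further: 0% = growth of vehicle-treated control cultures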; conditions: S. cerevisiae rad14 strain growth inhibition, hits give high values
Summary of the method: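 Test compounds were applied to a repair-deficient yeast strain. Its growth was then compared with that of cultures given vehicle alone, and inhibition was expressed relative to those controls.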

[7] = NCI Yeast Anticancer Drug Screen. Data for the sgs1 mgt1 strain (AID 161);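 further: 0% = growth of cultures given vehicle only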; conditions: S. cerevisiae sgs1 mgt1 strain, hits give high values
Summary of the method: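 Mutant yeast exposed to compound; growth scored against vehicle-only wells.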

[8] = NCI Yeast Anticancer Drug Screen. Data for the CLN2oe strain (AID 163);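 further: 0% = growth of vehicle-only control cultures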; conditions: S. cerevisiae CLN2oe strain, hits give high values
Summary of the method: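 Inhibition relative to vehicle-treated yeast is reported. Cells: strain with genetic alteration in cell-cycle control, grown with compound.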

[9] = NCI Yeast Anticancer Drug Screen. Data for the cln2 rad14 strain (AID 165);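 further: 0% = growth equal to vehicle treated cultures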; conditions: S. cerevisiae cln2 rad14 strain, hits give high values
Summary of the method: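 Each compound was tested on cln2 rad14 yeast. Inhibition of growth was calculated against vehicle-exposed controls.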

[10] = NCI Yeast Anticancer Drug Screen. Data for the bub3 strain (AID 167); conditions: S. cerevisiae bub3 mutant strain, hits give high values
Summary of the method: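 Yeast carrying a defined mutation is treated with each compound, and growth is compared with that of vehicle-exposed cells to give inhibition.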

[11] = NCI Yeast Anticancer Drug Screen. Data for the sgs1 strain (AID 173);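 further: 0% = growth of vehicle-only control cultures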; conditions: S. cerevisiae sgs1 mutant, hits give high values
Summary of the method: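 Screen format: yeast with repair or checkpoint alterations, compound exposure, growth read relative to vehicle.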

[12] = NCI Yeast Anticancer Drug Screen. Data for the mlh1 rad18 strain (AID 175); conditions: S. cerevisiae mlh1 rad18 strain growth inhibition, hits give high values
Summary of the method: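 Vehicle-treated cultures served as the reference for growth inhibition in a yeast strain carrying DNA damage repair alterations exposed to each compound.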

[13] = NCI Yeast Anticancer Drug Screen. Data for the rad18 strain (AID 177); conditions: S. cerevisiae rad18 mutant growth inhibition, hits give high values
Summary of the method: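 Test articles were incubated with altered yeast defective in DNA damage repair. Results are given as inhibition of growth versus vehicle.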

[14] = NCI Yeast Anticancer Drug Screen. Data for the wt1 strain (AID 149);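 further: 0% = growth of vehicle-treated wt1 cultures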; conditions: S. cerevisiae wt1 strain (SPY 50644) growth inhibition, hits give high values
Summary of the method: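 wt1 yeast, compound-treated; % growth inhibition vs vehicle control.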

[15] = NCI Yeast Anticancer Drug Screen. Data for the wt2 strain (AID 169);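 further: 0% = growth of vehicle-treated yeast cultures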; conditions: S. cerevisiae wt2 strain growth inhibition, hits give high values
Summary of the method: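 Inhibition of yeast growth was determined after compound treatment, normalised to controls receiving only vehicle.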

[16] = NCI Yeast Anticancer Drug Screen. Data for the mlh1 strain (AID 171);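 further: 0% = growth of vehicle-treated control cultures of the same strain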; conditions: S. cerevisiae mlh1 strain growth inhibition, hits give high values
Summary of the method: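 Vehicle-normalised growth inhibition of a repair- or checkpoint-altered yeast strain following compound treatment.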

[17] = at 5.0 µM (retest, dose inferred, filed as 0.5)
[18] = at 50.0 µM (retest, dose inferred, filed as 5.0)

Measured: growth inhibition

CCN(CC)CCBr
inactive: [1]; at 1.2 µM 1% | [1]; at 3.7 µM 4% | [1]; at 11.0 µM 12% | [1]; at 33.0 µM 43% | [2]; at 1.2 µM 2% | [2]; at 3.7 µM 6% | [2]; at 11.0 µM 27% | [2]; at 33.0 µM 68% | [3]; at 1.2 µM -2% | [3]; at 3.7 µM 0% | [3]; at 11.0 µM -1% | [3]; at 33.0 µM -1% | [3]; at 100.0 µM -2% | [4]; at 1.2 µM 0% | [4]; at 3.7 µM -38% | [4]; [17] 9% | [4]; at 11.0 µM 13% | [4]; at 33.0 µM 53% | [4]; [18] 65% | [5]; at 1.2 µM -1% | [5]; at 3.7 µM 0% | [5]; [17] -9% | [5]; at 11.0 µM 3% | [5]; at 33.0 µM 1% | [5]; [18] 7% | [5]; at 50.0 µM -12.4% | [5]; at 100.0 µM 28% | [6]; at 1.2 µM -1% | [6]; at 3.7 µM -1% | [6]; at 11.0 µM -1% | [6]; at 33.0 µM -1% | [6]; at 100.0 µM 7% | [7]; [17] 4% | [7]; [18] 38% | [7]; at 50.0 µM 37.5% | [8]; at 1.2 µM 0% | [8]; at 3.7 µM -5% | [8]; at 11.0 µM -5% | [8]; at 33.0 µM -7% | [8]; at 100.0 µM -4% | [9]; [17] -2% | [9]; [18] 1% | [9]; at 50.0 µM 1.5% | [10]; at 1.2 µM 0% | [10]; at 3.7 µM -3% | [10]; [17] -3% | [10]; at 11.0 µM -7% | [10]; at 33.0 µM -6% | [10]; [18] -7% | [10]; at 50.0 µM -11.4% | [10]; at 100.0 µM -16% | [11]; at 1.2 µM 0% | [11]; at 3.7 µM 4% | [11]; at 11.0 µM 15% | [11]; at 33.0 µM 42% | [12]; [17] 5% | [12]; [18] 15% | [12]; at 50.0 µM 19.9% | [13]; at 1.2 µM 17% | [13]; at 3.7 µM 54%
active: [1]; at 100.0 µM 82% | [2]; at 100.0 µM 92% | [4]; at 50.0 µM 70.2% | [4]; at 100.0 µM 89% | [11]; at 100.0 µM 73% | [13]; at 11.0 µM 86% | [13]; at 33.0 µM 92% | [13]; at 100.0 µM 96%

OCC(O)C(O)CO (stereo unspecified) (tested in a mixture with another compound)
active: [4]; [18] 82%
inactive: [14]; at 1.2 µM -4% | [14]; at 3.7 µM -4% | [14]; at 11.0 µM -5% | [14]; at 33.0 µM -2% | [14]; at 100.0 µM 0% | [2]; at 1.2 µM 1% | [2]; at 3.7 µM 2% | [2]; at 11.0 µM 6% | [2]; at 33.0 µM 9% | [2]; at 100.0 µM 10% | [3]; at 1.2 µM 0% | [3]; at 3.7 µM -2% | [3]; at 11.0 µM -1% | [3]; at 33.0 µM 5% | [3]; at 100.0 µM 0% | [4]; at 1.2 µM -8% | [4]; at 3.7 µM -17% | [4]; [17] -130% | [4]; at 11.0 µM -3% | [4]; at 33.0 µM 16% | [4]; at 50.0 µM 15.4% | [4]; at 100.0 µM -1% | [5]; at 1.2 µM -1% | [5]; at 3.7 µM 0% | [5]; [17] -47% | [5]; at 11.0 µM -6% | [5]; at 33.0 µM 0% | [5]; [18] -1% | [5]; at 50.0 µM 32.4% | [5]; at 100.0 µM 3% | [6]; at 1.2 µM -1% | [6]; at 3.7 µM -5% | [6]; at 11.0 µM -4% | [6]; at 33.0 µM -3% | [6]; at 100.0 µM -1% | [7]; [17] -57% | [7]; [18] 39% | [7]; at 50.0 µM -2.1% | [8]; at 1.2 µM 2% | [8]; at 3.7 µM -1% | [8]; at 11.0 µM 0% | [8]; at 33.0 µM 0% | [8]; at 100.0 µM 1% | [9]; [17] -60% | [9]; [18] -30% | [9]; at 50.0 µM -44.6% | [10]; at 1.2 µM -1% | [10]; at 3.7 µM -4% | [10]; [17] -64% | [10]; at 11.0 µM -3% | [10]; at 33.0 µM -2% | [10]; [18] 25% | [10]; at 50.0 µM 12.3% | [10]; at 100.0 µM 3% | [15]; at 1.2 µM -2% | [15]; at 3.7 µM 1% | [15]; at 11.0 µM 0% | [15]; at 33.0 µM -2% | [15]; at 100.0 µM 0% | [16]; at 1.2 µM 8% | [16]; at 3.7 µM -1% | [16]; at 11.0 µM -5% | [16]; at 33.0 µM -5% | [16]; at 100.0 µM -3% | [11]; at 1.2 µM -1% | [11]; at 3.7 µM 1% | [11]; at 11.0 µM 2% | [11]; at 33.0 µM 2% | [11]; at 100.0 µM -2% | [12]; [17] -110% | [12]; [18] 29% | [12]; at 50.0 µM -9.65% | [13]; at 1.2 µM -4% | [13]; at 3.7 µM -3% | [13]; at 11.0 µM -2% | [13]; at 33.0 µM -2% | [13]; at 100.0 µM 1%
